Source: PubChem BioAssay AID651674 (The Scripps Research Institute Molecular Screening Center, 2012)
About 1,700 (77%) of roughly 2,200 compounds were called active.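 The calls were made as follows: active = mean inhibition across replicate wells exceeding the computed hit threshold (cut at about 13% in these data); inactive = the rest.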 So high a share suggests a set chosen from earlier hits. These entries were drawn from the full list.

The molecules below were run against Hepatocyte nuclear factor 4-alpha (Homo sapiens) (UniProt P41235) (assay: HNF4 dimerization inhibitors, counter-screen for ABHD5-PLIN5 interaction inhibitor project, biochemical, split-luciferase complementation, luminescence (AID 651674;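 also: light from luciferase halves that rejoin when HNF4 fusion proteins dimerize; 0% = DMSO only wells and the 100% control is not given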)). Conditions: at 4 µM, hits give high values.
Sequence of Hepatocyte nuclear factor 4-alpha (Homo sapiens) (P41235 whole entry, looked up, the tested form may be a part): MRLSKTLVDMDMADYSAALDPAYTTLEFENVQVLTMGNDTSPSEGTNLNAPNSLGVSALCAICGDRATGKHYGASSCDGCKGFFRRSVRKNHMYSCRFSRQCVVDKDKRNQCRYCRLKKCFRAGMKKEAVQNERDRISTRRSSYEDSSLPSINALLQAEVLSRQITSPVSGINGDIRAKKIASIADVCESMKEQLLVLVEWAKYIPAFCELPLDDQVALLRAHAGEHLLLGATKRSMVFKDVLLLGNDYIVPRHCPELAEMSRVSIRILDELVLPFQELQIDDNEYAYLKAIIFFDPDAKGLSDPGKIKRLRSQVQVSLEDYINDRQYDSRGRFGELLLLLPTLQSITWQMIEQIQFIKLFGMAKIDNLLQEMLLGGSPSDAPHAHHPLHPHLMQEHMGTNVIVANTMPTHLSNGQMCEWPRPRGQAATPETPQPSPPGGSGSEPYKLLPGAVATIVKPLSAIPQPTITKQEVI
`CN(C)CC1Oc2ccccc2OC1(O)c1ccccc1` (stereo not given) was tested, and the inhibition was 104% (active). For `COc1ccc(CN2C(=O)NC(=O)/C(=C\c3ccc(OC)c(OC)c3OC)C2=O)cc1`, the inhibition was 31.3% (active). With `CCc1nnc(NS(=O)(=O)c2ccc(N=Cc3c(O)n(-c4ccccc4)c(=O)[nH]c3=O)cc2)s1` the inhibition was 33.6% (active). For `CCOC(=O)[C@]12Cc3ccccc3[C@H]1N(C1CCCCC1)C(=O)c1cc(OC)ccc12`, the inhibition was 27.9% (active). `Cc1cccc(N2C(=O)NC(=O)/C(=C\c3cnn(-c4ccccc4)c3)C2=O)c1` was tested, and the inhibition was 68.7% (active).
